KCNQ2 enhance – potentiators of rat KCNQ2 potassium channel | 310,000 compounds, 0.54% hits | CHO-K1 KCNQ2, FluxOR thallium flux fluorescence; hits give high values | Potassium voltage-gated channel subfamily KQT member 2 (Rattus norvegicus), O88943 | B-score at 10 µM;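 active = fluorescence ratio B-score at least 3 SD of library B-scores, with initial fluorescence B-score within 3 of them, cut at about 5.3 in these data; same plate scores as AID 2156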;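 also: B-score of peak minus minimum over baseline fluorescence ratio after K+ and Tl+ stimulus; positive B-score means potentiation of KCNQ2 with more thallium influx and brighter signal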
Target sequence (O88943 whole entry, looked up): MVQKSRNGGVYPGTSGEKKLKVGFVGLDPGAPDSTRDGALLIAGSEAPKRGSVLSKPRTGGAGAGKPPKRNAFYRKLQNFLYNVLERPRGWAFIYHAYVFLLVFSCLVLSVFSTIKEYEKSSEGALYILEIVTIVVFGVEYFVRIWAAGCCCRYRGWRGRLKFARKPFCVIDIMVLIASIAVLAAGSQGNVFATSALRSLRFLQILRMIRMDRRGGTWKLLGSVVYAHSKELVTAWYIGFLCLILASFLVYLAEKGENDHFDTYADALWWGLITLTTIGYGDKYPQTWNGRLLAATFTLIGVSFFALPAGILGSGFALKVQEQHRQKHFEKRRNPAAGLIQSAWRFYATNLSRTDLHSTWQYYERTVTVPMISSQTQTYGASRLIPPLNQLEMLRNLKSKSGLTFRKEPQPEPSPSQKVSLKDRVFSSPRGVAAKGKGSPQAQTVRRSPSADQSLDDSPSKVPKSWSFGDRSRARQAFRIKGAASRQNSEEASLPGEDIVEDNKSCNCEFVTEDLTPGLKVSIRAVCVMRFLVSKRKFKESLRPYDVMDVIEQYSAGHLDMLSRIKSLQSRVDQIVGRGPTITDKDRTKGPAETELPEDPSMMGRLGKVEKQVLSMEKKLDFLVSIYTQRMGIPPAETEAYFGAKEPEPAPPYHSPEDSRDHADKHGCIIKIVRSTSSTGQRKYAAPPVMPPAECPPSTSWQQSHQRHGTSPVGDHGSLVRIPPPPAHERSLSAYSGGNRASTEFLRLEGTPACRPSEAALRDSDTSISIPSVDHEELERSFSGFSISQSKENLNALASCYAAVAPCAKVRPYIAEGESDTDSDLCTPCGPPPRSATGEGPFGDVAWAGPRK
KCNQ2 inh – rat KCNQ2 potassium channel inhibitors, primary screen, cell-based, CHO-K1, FluxOR thallium flux, B-score | Potassium voltage-gated channel subfamily KQT member 2 (Rattus norvegicus), O88943 | 20 min; hits give low values | B-score at 10 µM | 310,000 compounds, 1.1% hits;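 active = fluorescence ratio B-score at most minus 3 library SDs, with starting brightness B-score within 2 library SDs, cut at about -5.5 in these data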
KCNQ2 block conf – rat KCNQ2 potassium channel inhibitors, confirmation, cell-based, thallium flux; shares compounds with KCNQ2 inh; AID 493025, 2011; activity change, negative = inhibition, % at 10 µM; KCNQ2-expressing cells, inhibition; hits give low values; 1,000 compounds, 57% hits;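 also: 0% = vehicle wells and values are ratio percent relative to vehicle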
KCNQ1 spec – human KCNQ1 channel inhibition, counter-screen for KCNQ2 inhibitor project, cell-based, FluxOR thallium flux | 1,000 compounds, 15% hits | shares compounds with KCNQ2 inh | activity change, negative = inhibition, % at 10 µM | KCNQ1-expressing cells, FluxOR thallium flux fluorescence; hits give low values;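 active = activity change at least 3 SD of negative controls below their mean in both duplicate wells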;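 also: CHO cells stably transfected with KCNQ1 and depolarized by potassium stimulus; peak minus minimum fluorescence over baseline after thallium addition; 0% = vehicle negative control and -100% = blank without thallium stimulus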
CHO Tl ctr – thallium flux change in parental CHO cells, counter-screen for KCNQ2 inhibitor project. activity change, % at 10 µM. shares compounds with KCNQ2 inh. hits give low values. 1,000 compounds, 14% hits;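 also: 0% = vehicle negative controls with stimulus buffer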
KCNQ2 inh confirm – rat KCNQ2 channel inhibitors, confirmation, cell-based, automated patch clamp, single concentration; shares compounds with KCNQ2 inh; KCNQ2-expressing cells, automated patch clamp current; calls only at 10 µM; 550 compounds, 49% hits; AID 588531, 2011
The depositor's hits bear a star; i = inactive; · = no result shown; + = active, no number. An excerpt weighted towards active compounds, which were near 1.6% of everything screened. Unless noted, no rule for the calls is given here.

SMILES	KCNQ2 enhance	KCNQ2 inh	KCNQ2 block conf	KCNQ1 spec	CHO Tl ctr	KCNQ2 inh confirm
N#Cc1nc(COc2ccc(F)cc2)oc1N1CCC(Cc2ccccc2)CC1	-8.86	-8.86*	-41.5%*	-42.0%*	-32.5%*	i
COC(=O)c1cc(NC(=O)c2c(F)c(F)c(F)c(F)c2F)cc(C(=O)OC)c1	0.18	i	·	·	·	·
O=C(NCc1ccco1)c1csc(Nc2ccccc2Cl)n1	-8.35	-8.35*	i	i	i	·
Cc1cccc(-c2cc(C(=O)Nc3cccnc3)c3ccccc3n2)c1	-8.01	-8.01*	-47.0%*	-48.5%*	-46.5%*	+
COc1ccccc1CNC(=O)c1ccccc1OCc1ccc(F)cc1	·	i	·	·	·	·
Cc1ccc(-c2csc(N3CCC[C@@H]3C(=O)NCCn3c(-c4ccncc4)nc4ccccc43)n2)cc1	·	i	·	·	·	·
CN(C)c1ccnc(N(Cc2ccccc2)Cc2ccccc2)c1C#N	-7.18	-7.18*	i	i	i	·
COc1cccc(-c2cc(C(F)(F)F)n3ncc(C(=O)N4CCc5ccccc5C4)c3n2)c1	·	i	·	·	·	·
O=C(NC1CCN(Cc2ccccc2)CC1)c1cccc(OC(F)F)c1	0.15	i	·	·	·	·
COc1ccc(-c2cc(C(=O)Nc3ccccc3N3CCOCC3)c3ccccc3n2)cc1OC	-8.16	-8.16*	-38.0%*	-35.0%*	-28.0%*	+
CC(=O)c1cccc(NC(=O)CSc2nc(=O)n(CCN3CCOCC3)c3c2CCCC3)c1	0.67	i	·	·	·	·
Cc1nc(=S)c2ccccc2[nH]1	1.07	i	·	·	·	·
O=C(NC1c2ccccc2-c2ccccc21)N1CCOCC1	-6.95	-6.95*	-28.5%*	i	i	+
COc1ccc(N(Cc2ccccc2)N=O)cc1	·	i	·	·	·	·
CCOCCCNC(=O)c1c[nH]c2ccc(OCC)cc2c1=O	1.5	i	·	·	·	·
COc1ccc(/C=C2\SC(=O)N(CCn3cnnn3)C2=O)cc1	0.3	i	·	·	·	·
O=C(CNC(=O)c1cccs1)Nc1ccc2c(c1)OCCO2	·	i	·	·	·	·
COc1ccc([C@H]2[C@H]3C=CC[C@@H](C)[C@@H]3C(=O)N2Cc2ccccc2)cc1Cl	·	i	·	·	·	·
C/C(=C/C=N/Nc1nc(N2CCCCC2)nc(N2CCCCC2)n1)c1ccccc1	-7.19	-7.19*	-29.0%*	i	i	i
Cc1cc(C)c(N=C2CCCN2Cc2ccccc2)c(C#N)c1	-8.79	-8.79*	-31.5%*	i	i	+
CSCCC(NC(=O)c1ccc(Cl)cc1)C(=O)OCC(=O)Nc1cc(Cl)ccc1C (configuration not stated)	-6.82	-6.82*	-26.5%*	i	i	+
O=C(c1ccc(=O)[nH]c1)N(Cc1cccs1)C1(C(=O)NC2CCCC2)CCCCC1	·	i	·	·	·	·
O=C(NC1CCCCCC1)c1ccc(-n2cnnc2)cc1	0.03	i	·	·	·	·
O=[N+]([O-])c1cc(-c2cnc3ccccc3n2)ccc1Oc1ccc(F)cc1	-8.43	-8.43*	-20.0%*	i	i	i
Cc1cc(NC(=O)CS(=O)(=O)c2cn(Cc3ccc(F)cc3)c3ccccc23)no1	·	i	·	·	·	·
SMILES	KCNQ2 enhance	KCNQ2 inh	KCNQ2 block conf	KCNQ1 spec	CHO Tl ctr	KCNQ2 inh confirm
Clc1ccc(CSc2cc3c(nn2)-c2ccccc2CC3)cc1Cl	-8.33	-8.33*	-27.0%*	i	i	i
CC1(C)CC(n2c(NCCO)nc3c(c2=O)C2(CCCC2)Cc2ccccc2-3)CCO1 (configuration not stated)	·	i	·	·	·	·
CCOC(=O)C1=C(C)N(CCCC(=O)O)C(=O)NC1c1ccc(C(F)(F)F)cc1 (configuration not stated)	0.24	i	·	·	·	·
COc1cc(OC)cc(C(=O)NCCCCNC(=O)c2cc(OC)cc(OC)c2)c1	0.22	i	·	·	·	·
COc1ccc(C(=O)N/C(=C\c2ccco2)C(=O)OCc2ccco2)cc1	1.31	i	·	·	·	·
Cc1cc(C)c(NC(=O)C2CCCCN2C)c(C)c1 (configuration not stated)	·	i	·	·	·	·
Cn1c(N)c(C(=O)COC(=O)CSc2ccc(Cl)cc2)c(=O)n(C)c1=O	2.03	i	·	·	·	·
COCc1c(C(=O)NC(C)c2ccc(S(N)(=O)=O)cc2)oc2ccccc12 (configuration not stated)	0.26	i	·	·	·	·
COc1cc2ccc3c(CCN(C)C)cc(OC)c(OC)c3c2cc1OC	1.34	i	·	·	·	·
COc1ccccc1NC(=O)c1csc2c1CCCC2	·	i	·	·	·	·
O=C(COC(=O)c1cc(-c2ccco2)nc2ccccc12)NCc1ccccc1	-6.91	-6.91*	i	i	i	·
COc1cc(C(=O)Nc2c(C)cc(C)cc2C)c(Br)c(OC)c1OC	-8.77	-8.77*	i	i	i	·
O=C(COc1ccc(Cl)cc1Cl)NCCCCc1ccccc1	-7.79	-7.79*	i	i	i	·
Cc1ccc(C(=O)C(C)OC(=O)Cn2cnc3c2c(=O)n(C)c(=O)n3C)cc1 (configuration not stated)	0.47	i	·	·	·	·
CN1CCN(/C=C(\C#N)S(=O)(=O)c2ccc(Cl)cc2)CC1	·	i	·	·	·	·
CCOC(=O)N1CCN(Cc2nc3cc(NC(=O)c4ccco4)ccc3n2C)CC1	0.6	i	·	·	·	·
CCN(CC(=O)NCc1ccc(Cl)cc1)C(=O)CSc1cc(C)ccc1C	-8.24	-8.24*	-22.0%*	i	i	+
O=C(NCC(c1ccco1)N1CCc2ccccc2C1)c1cccc(Br)c1 (configuration not stated)	-7.86	-7.86*	i	i	i	·
COC(=O)C(Cc1ccccc1)NCC(=O)Nc1cccc(Cl)c1C (configuration not stated)	-8.17	-8.17*	-36.0%*	i	i	+
Cc1cccc(C)c1NS(=O)(=O)c1cc2c3c(c1)CC(=O)N3CCC2	0.02	i	·	·	·	·
CC1CCCN(CCOCCOc2ccc(Br)cc2Cl)C1 (configuration not stated)	·	i	·	·	·	·
O=C(N/N=C1/SCC(=O)N1Cc1ccco1)c1ccccc1F	·	i	·	·	·	·
Cc1cc(C)c(OCC(=O)Nc2ccccc2N2CCOCC2)c(C)c1	-9.45	-9.45*	i	i	i	·
COc1ccc(C(CNC(=O)c2oc3ccc(OC)cc3c2C)N2CCCC2)cc1 (configuration not stated)	·	i	·	·	·	·
COc1ccc(N2CCN(C(=O)COC(=O)CCOc3ccc(C)cc3)CC2)cc1	·	i	·	·	·	·
CCCCC(=O)Nc1ccccc1N1CCOCC1	1.57	i	·	·	·	·
